According to PubChem BioAssay (Tox21):
Results filed as inconclusive are left out. Active and inactive are the calls of the source. Unless noted, the call rests on the fitted dose curve; in most records, active means well fitted curve in the direction sought with a large enough effect in the repeat runs; inconclusive means weak or mixed curves; inactive means no such curve, though single readings can be large; an effect the other way counts as inactive or inconclusive.

Key:
[1] = qHTS assay to test for compound auto fluorescence at 590 nm (red) in HEK293 cells (AID 720679)
Procedure, shortened: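 HEK293 cells (2,000/well, medium with 10% dialyzed FBS) attached for 4-5 hr at 37C, received 23 nL compound and were incubated overnight at 37C, 5% CO2. Red fluorescence was then read at 540/590nm Ex/Em, referenced to Rose Bengal sodium.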

[2] = qHTS assay to test for compound auto fluorescence at 590 nm (red) in HEK293 cell free culture (AID 720683)
Procedure, shortened: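 Tox21 10K library compounds were pinned into cell-free DMEM with 10% FBS and fluorescence was read at excitation 540 nm. Activity is expressed as Rose Bengal sodium equivalency.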

[3] = qHTS assay to identify small molecule antagonists of the retinoid acid receptor (RAR) signaling pathway - cell viability counter screen (AID 1159551); further: nearly all actives have a fitted effect of over 35% in size
Procedure, shortened: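 Seed C3RL4 cells; next day add compound, then retinol to 1 uM final; incubate 6 h at 37 C; add CellTiter-Glo; read luminescence after 30 min at RT.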

[4] = qHTS assay to identify small molecule antagonists of the estrogen related receptor signaling pathway with the pleiotropic PPARgamma coactivator (PGC) from Tox21 10K library - cell viability counter screen (AID 1224840; active means well fitted cell-killing curve with a large enough effect in the repeat runs, not every such curve was filed as active; further: nearly all actives have a fitted effect of over 40% in size)
Procedure, shortened: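 Here the PGC/ERR cells serve as a cytotoxicity control: they are exposed to compounds for 17.5 hours at 37 C, and live-cell signal is quantified using CellTiter-Fluor fluorescence.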

[5] = qHTS RealTime-Glo MT Cell Viability Assay in HepG2 cells - 8 hour (AID 1224873); further: nearly all actives have a fitted effect of over 55% in size
Procedure, shortened: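 HepG2 cells mixed with RealTime-Glo MT reagents (NanoLuc plus cell-permeant prosubstrate) were seeded at 600 cells/well, incubated 5 h at 37 C/5% CO2, then pinned with compounds in DMSO; nonlytic luminescence tracked viability during 40 h treatment.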

[6] = A CellTox Green Cytotoxicity Assay to monitor cytotoxicity in HEK293 cells - 24 hour (AID 1224875); further: nearly all actives have a fitted effect of over 45% in size; further: potency means the concentration at half of the fitted maximal effect; on activity change: series mostly up to about 77 µM
Procedure, shortened: (§1)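 Seeding of HEK293 cells together with cytotoxicity dye preceded a 5 h incubation at 37 C/5% CO2. Test compounds in DMSO were then added and fluorescence monitored across 40 h.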

[7] = A CellTox Green Cytotoxicity Assay to monitor cytotoxicity in HEK293 cells - 32 hour (AID 1224881); further: nearly all actives have a fitted effect of over 40% in size; further: potency means the concentration at half of the fitted maximal effect
Procedure, shortened: as §1

[8] = qHTS RealTime-Glo MT Cell Viability Assay in HEK293 cells - 24 hour (AID 1224886); further: nearly all actives have a fitted effect of over 50% in size; further: potency means the concentration at half of the fitted maximal effect; on activity change, negative = cytotoxicity: top concentration of the series differs between compounds
Procedure, shortened: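 HEK293 cells were seeded at 600 cells/well together with NanoLuc luciferase and cell-permeant prosubstrate, preincubated 5 h at 37 C/5% CO2, then given compound in DMSO by pintool. Luminescence from viable-cell prosubstrate reduction was read repeatedly over 40 h.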

[9] = qHTS assay to identify small molecule agonists of the androgen receptor (AR) signaling pathway in the presence of an antagonist - cell viability counter screen (AID 1259379); further: nearly all actives have a fitted effect of over 25% in size; further: potency means the concentration at half of the fitted maximal effect;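 on activity change, negative = cytotoxicity: MDA-kb2 human breast cancer cells carrying an MMTV luciferase reporter; series mostly up to about 92 µM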
Procedure, shortened: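 A CellTiter-Fluor read-out measured viability of MDA-kb2 reporter cells (MMTV promoter with AR and GR response elements). Treatment: nilutamide 3.0uM final with compounds at 15 concentrations, 16 hr, 37C, 0% CO2.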

[10] = qHTS assay to identify small molecule antagonists of the estrogen receptor beta (ER-beta) signaling pathway - cell viability counter screen (AID 1259382); further: nearly all actives have a fitted effect of over 55% in size; further: potency means the concentration at half of the fitted maximal effect; on activity change, negative = cytotoxicity: series mostly up to about 92 µM
Procedure, shortened: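 Agonist-stimulated (1nM E2) ER-beta-UAS-bla HEK293T cells are incubated with library compounds for 16 hr at 37C. Cell viability is then assessed in the reporter-assay wells by adding CellTiter-Glo and reading luminescence after 30 min.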

[11] = target: Progesterone receptor (Homo sapiens) (UniProt P06401); experiment: qHTS assay to identify small molecule agonists of the progesterone receptor (PR) signaling pathway (AID 1346784; calls by dose curve; further: nearly all actives have a fitted effect of over 30% in size)
Procedure, shortened: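 Agonist qHTS: compounds pinned onto 3,000 PR-UAS-bla HEK 293T cells per well in charcoal-stripped serum medium, 16hr at 37C, then beta-lactamase activity measured by LiveBLAzer FRET fluorescence after 2 hours at room temperature.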

[12] = qHTS assay to identify small molecule antagonists of the progesterone receptor (PR) signaling pathway - cell viability counter screen (AID 1346798); further: series mostly up to about 92 µM; nearly all actives have a fitted effect of over 50% in size
Procedure, shortened: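 Cytotoxicity read as CellTiter-Glo luminescence (30 min, room temperature) in the same wells as the beta-lactamase readout. HEK293T PR-UAS-bla cells in charcoal-stripped 2% FBS received compound and R5020, then 16 h at 37C, 5% CO2.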

[13] = Human pregnane X receptor (PXR) small molecule agonists, qHTS cell viability counter screen (AID 1346977); further: nearly all actives have a fitted effect of over 50% in size; further: potency means the concentration at half of the fitted maximal effect
Procedure, shortened: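 Same-well viability read: CellTiter-Fluor added after 23 hr compound exposure, fluorescence measured 1 hr later. Cells were PXR-Luc HepG2 seeded at 2,000/well in 5% charcoal-stripped FBS medium, rested 5 hr before dosing at 37 C.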

[14] = Caspase-3/7 induction in CHO-K1 cells by small molecules, qHTS cell viability counter screen (AID 1346979); further: nearly all actives have a fitted effect of over 35% in size; further: potency means the concentration at half of the fitted maximal effect
Procedure, shortened: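 Cytotoxicity counter screen: CellTiter-Fluor added to compound-treated wild-type CHO-K1 cells at 16 h (37C, 5% CO2), fluorescence measured 1 h later; same wells as caspase-3/7 measurement.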

[15] = Caspase-3/7 induction in HepG2 cells by small molecules, qHTS cell viability counter screen (AID 1346981); further: nearly all actives have a fitted effect of over 30% in size; further: potency means the concentration at half of the fitted maximal effect; on activity change, negative = cytotoxicity: series mostly up to about 92 µM
Procedure, shortened: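 Multiplexed with the caspase-3/7 assay: HepG2 cells, 16 hr compound treatment, CellTiter-Fluor viability detection by fluorescence.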

[16] = target: Cytochrome P450 2D6 (Homo sapiens) (UniProt P10635); experiment: Cytochrome P450 Family 2 Subfamily D Member 6 (CYP2D6) small molecule antagonists: luciferase reporter qHTS assay (AID 1671196); further: nearly all actives have a fitted effect of over 50% in size; further: potency means the concentration at half of the fitted maximal effect; on activity change, negative = inhibition: series mostly up to about 120 µM
Procedure, shortened: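 Luminescence (RLU), read 20 min after detection reagent, indicated CYP2D6 conversion of proluciferin to luciferin during a 1 h NADPH-dependent reaction at room temperature.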

[17] = target: Cytochrome P450 3A4 (Homo sapiens) (UniProt P08684); experiment: Cytochrome P450 Family 3 Subfamily A Member 4 (CYP3A4) small molecule antagonists: luciferase reporter qHTS assay (AID 1671201); further: nearly all actives have a fitted effect of over 50% in size; further: potency means the concentration at half of the fitted maximal effect; on activity change, negative = inhibition: series mostly up to about 120 µM
Procedure, shortened: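 Recombinant human CYP3A4 converts a proluciferin substrate to luciferin over 1 h at room temperature after NADPH regeneration solution is added (compound preincubated 10 min); detection reagent stops reaction, luminescence read 20 min later as relative units.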

[18] = qHTS assay to identify small molecule agonists of the RXR signaling pathway - cell viability counter screen (AID 1159529); further: nearly all actives have a fitted effect of over 50% in size; further: potency means the concentration at half of the fitted maximal effect; on activity change, negative = cytotoxicity: series mostly up to about 77 µM
Procedure, shortened: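 CellTiter-Glo luminescence gave viability in the wells also read for beta-lactamase. Cells (RXR-alpha-UAS-bla HEK 293T, 2% charcoal-stripped FBS medium) had 5 hr plating, then 16 hr compound exposure at 37 C; tetraoctyl ammonium bromide served as positive control.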

[19] = target: Nuclear receptor subfamily 1 group I member 3 (Homo sapiens) (UniProt Q14994); experiment: qHTS assay to identify small molecule agonists of the constitutive androstane receptor (CAR) signaling pathway (AID 1224839); further: nearly all actives have a fitted effect of over 15% in size; further: potency means the concentration at half of the fitted maximal effect;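 on activation: HepG2 cells stably carrying human CAR and a CYP2B6 luciferase reporter; series mostly up to about 92 µM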
Procedure, shortened: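 Luminescent ONE-Glo read-out after 24 hr, 37 C exposure of double-stable HepG2-CYP2B6-hCAR reporter cells to a 15-point compound series, in the presence of 0.75 uM PK11195 (final).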

[20] = target: Thyrotropin-releasing hormone receptor (Homo sapiens) (UniProt P34981); experiment: qHTS assay to identify small molecule agonists of the thyrotropin-releasing hormone receptor (TRHR) signaling pathway (AID 1346891; calls by dose curve; further: series mostly up to about 58 µM)
Procedure, shortened: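 Agonist-mode intracellular calcium readout: kinetic fluorescence over 3 min at 1 s intervals after compound addition to TRHR-HEK293 cells (18 h seeded, 2 h dye-loaded at 37 C). Fifteen concentrations, triplicates.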
On the % scale 0 is the no-effect control and ±100 the full control effect.

Chain of Nuclear receptor subfamily 1 group I member 3 (Homo sapiens) (Q14994 whole entry, looked up): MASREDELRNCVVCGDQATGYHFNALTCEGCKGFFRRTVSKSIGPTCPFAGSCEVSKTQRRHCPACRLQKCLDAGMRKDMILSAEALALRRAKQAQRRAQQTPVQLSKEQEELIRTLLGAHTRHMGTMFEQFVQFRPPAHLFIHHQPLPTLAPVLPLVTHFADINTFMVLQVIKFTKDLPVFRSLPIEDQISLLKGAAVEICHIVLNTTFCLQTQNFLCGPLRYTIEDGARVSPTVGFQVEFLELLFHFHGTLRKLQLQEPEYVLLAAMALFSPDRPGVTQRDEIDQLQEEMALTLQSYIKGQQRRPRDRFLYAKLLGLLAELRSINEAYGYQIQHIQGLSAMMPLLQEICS
Chain of Thyrotropin-releasing hormone receptor (Homo sapiens) (P34981 whole entry, looked up): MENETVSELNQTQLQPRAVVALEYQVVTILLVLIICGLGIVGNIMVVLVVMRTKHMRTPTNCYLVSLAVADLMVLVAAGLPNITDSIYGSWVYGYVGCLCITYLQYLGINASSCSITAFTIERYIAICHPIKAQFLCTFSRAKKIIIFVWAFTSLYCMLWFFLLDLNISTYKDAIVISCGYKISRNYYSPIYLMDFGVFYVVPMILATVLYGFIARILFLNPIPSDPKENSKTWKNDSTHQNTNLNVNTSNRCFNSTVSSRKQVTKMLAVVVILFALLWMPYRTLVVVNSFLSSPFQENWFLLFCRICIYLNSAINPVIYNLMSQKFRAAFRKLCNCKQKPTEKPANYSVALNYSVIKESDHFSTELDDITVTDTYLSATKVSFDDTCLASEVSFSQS
Chain of Cytochrome P450 3A4 (Homo sapiens) (P08684 whole entry, looked up): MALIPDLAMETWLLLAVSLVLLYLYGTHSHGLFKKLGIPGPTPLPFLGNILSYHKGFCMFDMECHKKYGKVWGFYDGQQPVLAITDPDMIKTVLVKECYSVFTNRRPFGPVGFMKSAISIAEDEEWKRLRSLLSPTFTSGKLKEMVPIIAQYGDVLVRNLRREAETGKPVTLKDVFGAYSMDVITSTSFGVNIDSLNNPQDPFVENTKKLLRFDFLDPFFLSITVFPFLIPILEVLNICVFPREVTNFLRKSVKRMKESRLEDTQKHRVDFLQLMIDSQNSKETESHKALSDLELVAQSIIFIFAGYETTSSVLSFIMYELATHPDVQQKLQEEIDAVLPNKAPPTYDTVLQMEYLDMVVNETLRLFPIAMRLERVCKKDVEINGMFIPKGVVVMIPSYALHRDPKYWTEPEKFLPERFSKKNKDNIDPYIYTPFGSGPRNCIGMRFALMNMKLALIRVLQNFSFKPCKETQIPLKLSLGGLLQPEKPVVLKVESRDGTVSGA
Chain of Progesterone receptor (Homo sapiens) (P06401 whole entry, looked up): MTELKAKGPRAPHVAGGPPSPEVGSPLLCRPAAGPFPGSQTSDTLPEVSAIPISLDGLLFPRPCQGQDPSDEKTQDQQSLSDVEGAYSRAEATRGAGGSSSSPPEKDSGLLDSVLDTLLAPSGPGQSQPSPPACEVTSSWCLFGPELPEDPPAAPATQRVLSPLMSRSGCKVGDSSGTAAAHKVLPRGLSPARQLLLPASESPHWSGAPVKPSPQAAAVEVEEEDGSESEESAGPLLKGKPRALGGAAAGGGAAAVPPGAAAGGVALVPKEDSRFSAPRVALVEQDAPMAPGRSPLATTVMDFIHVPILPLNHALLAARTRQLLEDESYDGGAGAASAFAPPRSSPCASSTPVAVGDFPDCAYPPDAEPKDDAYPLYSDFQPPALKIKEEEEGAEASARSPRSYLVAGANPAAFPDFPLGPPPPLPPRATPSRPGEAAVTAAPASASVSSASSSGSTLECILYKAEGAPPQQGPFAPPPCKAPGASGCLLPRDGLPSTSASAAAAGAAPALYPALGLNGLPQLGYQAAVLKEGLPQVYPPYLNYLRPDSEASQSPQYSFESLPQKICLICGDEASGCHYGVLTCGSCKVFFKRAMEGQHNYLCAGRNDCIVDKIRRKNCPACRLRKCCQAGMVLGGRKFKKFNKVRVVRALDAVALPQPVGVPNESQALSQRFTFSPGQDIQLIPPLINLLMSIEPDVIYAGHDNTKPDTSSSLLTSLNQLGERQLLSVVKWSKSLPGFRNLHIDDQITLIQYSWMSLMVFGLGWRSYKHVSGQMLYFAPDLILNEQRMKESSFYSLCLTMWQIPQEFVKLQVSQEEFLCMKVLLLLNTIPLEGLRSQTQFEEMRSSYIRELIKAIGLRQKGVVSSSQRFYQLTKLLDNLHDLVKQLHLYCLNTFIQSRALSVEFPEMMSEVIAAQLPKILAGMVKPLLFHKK
Chain of Cytochrome P450 2D6 (Homo sapiens) (P10635 whole entry, looked up): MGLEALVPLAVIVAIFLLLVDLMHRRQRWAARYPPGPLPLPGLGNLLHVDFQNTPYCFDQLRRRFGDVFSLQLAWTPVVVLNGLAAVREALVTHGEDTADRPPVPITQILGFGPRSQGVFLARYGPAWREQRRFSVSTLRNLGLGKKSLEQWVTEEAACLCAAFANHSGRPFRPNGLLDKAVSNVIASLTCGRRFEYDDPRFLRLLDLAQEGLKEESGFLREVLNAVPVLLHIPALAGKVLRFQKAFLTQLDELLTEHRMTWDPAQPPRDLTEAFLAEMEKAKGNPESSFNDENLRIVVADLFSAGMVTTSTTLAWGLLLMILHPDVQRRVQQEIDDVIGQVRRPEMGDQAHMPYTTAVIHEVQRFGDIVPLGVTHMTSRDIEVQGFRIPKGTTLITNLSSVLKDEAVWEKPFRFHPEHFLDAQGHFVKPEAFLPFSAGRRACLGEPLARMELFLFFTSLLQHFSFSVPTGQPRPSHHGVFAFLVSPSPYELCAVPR

O=[N+]([O-])c1c(Cl)c(Cl)cc(Cl)c1Cl
inactive: outcome [1] | outcome [2] | Potency [3] | Potency [4] | Potency [5] | Potency [8] | Potency [9] | Potency [10] | outcome [11] | Potency [12] | Potency [13] | Potency [14] | Potency [15] | Potency [17]
active: Potency [6] 49 µM | Potency [7] 43.6 µM | Potency [16] 35.6 µM

ClC(Cl)=C(c1ccc(Cl)cc1)c1ccccc1Cl
inactive: Potency [3] | Potency [4] | Potency [5] | Potency [9] | Potency [10] | outcome [11] | Potency [12] | outcome [20] | Potency [15] | Potency [16] | Potency [17]
active: Potency [18] 24.5 µM | Potency [19] 21.7 µM

Cc1cc(C)c(C(=O)P(=O)(c2ccccc2)c2ccccc2)c(C)c1
inactive: Potency [3] | Potency [4] | Potency [6] | outcome [20]
active: Potency [18] 49 µM | Potency [19] 15.4 µM | Potency [8] 38.9 µM | Potency [10] 61.1 µM | Potency [13] 61.1 µM | Potency [17] 5.03 µM

CC1COC(Cn2cncn2)(c2ccc(Oc3ccc(Cl)cc3)cc2Cl)O1 (stereo not given)
inactive: outcome [1] | outcome [2] | Potency [3] | Potency [6] | Potency [7]
active: Potency [8] 19.5 µM | Potency [9] 48.6 µM | Potency [13] 21.7 µM | Potency [14] 24.3 µM | Potency [15] 43.3 µM | Potency [16] 39.9 µM | Potency [17] 0.0796 µM

CC(c1ccccc1)(c1ccc(O)cc1)c1ccc(O)cc1
inactive: Potency [5] | outcome [20]
active: Potency [10] 61.1 µM | Potency [14] 68.6 µM | Potency [17] 25.2 µM

Cc1ccc2nc3sc(=O)sc3nc2c1
inactive: activity change, negative = cytotoxicity [18] -5.08% [at 15.8 µM] | activity change, negative = cytotoxicity [3] 1.22% [at 19 µM] | activation [19] 7.43% [at 19 µM] | viability change, negative = cytotoxic [4] -9.2% [at 19 µM] | viability change, negative = cytotoxic [5] 3.11% [at 15.8 µM] | activity change [6] -5.16% [at 15.8 µM, hits give high values] | cytotoxicity increase [7] -11.5% [at 15.8 µM] | activity change, negative = cytotoxicity [8] 3.52% [at 15.8 µM] | activity change, negative = cytotoxicity [9] -12.9% [at 19 µM] | activity change, negative = cytotoxicity [10] -3.52% [at 19 µM] | activation [11] 0.875% [at 19 µM] | activity change, negative = cytotoxicity [12] -19.3% [at 18.9 µM] | activation [20] -0.107% [at 11.8 µM] | activity change, negative = cytotoxicity [13] -12.4% [at 19 µM] | activity change, negative = cytotoxicity [15] -0.0724% [at 19 µM] | activity change, negative = inhibition [16] 1.42% [at 23.6 µM] | activity change, negative = inhibition [17] 0.418% [at 23.6 µM]
active: Potency [14] 5.8 µM

Cc1cc(C(C)(C)c2ccc(O)c(C)c2)ccc1O
inactive: outcome [1] | outcome [2] | Potency [3] | Potency [5] | Potency [10] | outcome [11] | outcome [20]
active: Potency [19] 29.2 µM | Potency [8] 20.8 µM | Potency [13] 20.7 µM | Potency [14] 41.2 µM | Potency [15] 46.2 µM | Potency [16] 30.2 µM | Potency [17] 1.91 µM

CCc1cccc(CC)c1N
inactive: Potency [19]
